Data as given in PubChem BioAssay (EPA / NIEHS).
Calls of active or inactive are those of the source. Rule for the calls: active = hit-call score of the fitted dose curve at least 0.9, where 1 is the maximum; inactive = score below 0.9.

Key:
[1] = ATG_GLI_CIS: Attagene CIS-FACTORIAL HepG2 Assay for human Zinc Finger Protein GLI1 (AID 2282945); details: HepG2, Attagene cis-factorial reporter mRNA, GLI element; actives raise or lower the signal
In short: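 Bidirectional curve fits relative to DMSO, using reporter mRNA levels from RT-PCR plus capillary electrophoresis. Cells were HepG2 transiently carrying cis-regulated reporter constructs, harvested 24 h after dosing.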

[2] = ATG_ISRE_CIS: Attagene CIS-FACTORIAL HepG2 Assay for human Interferon Regulatory Factor 1 (IRF1) binding to an Interferon-Stimulated Response Element (ISRE) (AID 2282948); details: HepG2 ISRE cis-reporter (Attagene), mRNA transcription readout; actives raise or lower the signal
In short: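 Endogenous transcription factor activity read as reporter transcript abundance via RT-PCR and capillary electrophoresis. HepG2 cells transiently transfected, 24 h chemical exposure. Gain or loss fitted against DMSO baseline.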

[3] = ATG_M_32_CIS: Attagene CIS-FACTORIAL HepG2 Assay for M32 Transcription Factor (Internal Marker) (AID 2282949); details: HepG2 Attagene cis-factorial M32 reporter, mRNA; actives raise or lower the signal;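 note: background control marker of the multiplexed CIS panel rather than a real target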
In short: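 Using DMSO as baseline, bidirectional curve fits were applied to reporter mRNA signals. These came from transiently transfected HepG2 cells exposed for 24 h, with RNA analysed by RT-PCR, FAM primer extension, HpaI digestion and CE.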

[4] = ATG_M_06_CIS: Attagene CIS-FACTORIAL HepG2 Assay for M06 Transcription Factor (Internal Marker) (AID 2282950); details: HepG2 Attagene CIS-FACTORIAL M06 internal marker reporter; actives raise or lower the signal
In short: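 HepG2 liver cells, 24 h exposure. Reporter transcripts from transfected cis-element constructs quantified by RT-PCR/capillary electrophoresis fluorescence. Bidirectional curve fit against DMSO.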

[5] = molecular target: Hypoxia-inducible factor 1-alpha (Homo sapiens) (UniProt Q16665); test: ATG_HIF1a_CIS: Attagene CIS-FACTORIAL HepG2 Assay for human Hypoxia Inducible Factor 1 (HIF1A) (AID 2282951); details: HepG2 Attagene cis-factorial HIF1a reporter transcription; actives raise or lower the signal
Sequence of Hypoxia-inducible factor 1-alpha (Homo sapiens) (Q16665 whole entry, looked up): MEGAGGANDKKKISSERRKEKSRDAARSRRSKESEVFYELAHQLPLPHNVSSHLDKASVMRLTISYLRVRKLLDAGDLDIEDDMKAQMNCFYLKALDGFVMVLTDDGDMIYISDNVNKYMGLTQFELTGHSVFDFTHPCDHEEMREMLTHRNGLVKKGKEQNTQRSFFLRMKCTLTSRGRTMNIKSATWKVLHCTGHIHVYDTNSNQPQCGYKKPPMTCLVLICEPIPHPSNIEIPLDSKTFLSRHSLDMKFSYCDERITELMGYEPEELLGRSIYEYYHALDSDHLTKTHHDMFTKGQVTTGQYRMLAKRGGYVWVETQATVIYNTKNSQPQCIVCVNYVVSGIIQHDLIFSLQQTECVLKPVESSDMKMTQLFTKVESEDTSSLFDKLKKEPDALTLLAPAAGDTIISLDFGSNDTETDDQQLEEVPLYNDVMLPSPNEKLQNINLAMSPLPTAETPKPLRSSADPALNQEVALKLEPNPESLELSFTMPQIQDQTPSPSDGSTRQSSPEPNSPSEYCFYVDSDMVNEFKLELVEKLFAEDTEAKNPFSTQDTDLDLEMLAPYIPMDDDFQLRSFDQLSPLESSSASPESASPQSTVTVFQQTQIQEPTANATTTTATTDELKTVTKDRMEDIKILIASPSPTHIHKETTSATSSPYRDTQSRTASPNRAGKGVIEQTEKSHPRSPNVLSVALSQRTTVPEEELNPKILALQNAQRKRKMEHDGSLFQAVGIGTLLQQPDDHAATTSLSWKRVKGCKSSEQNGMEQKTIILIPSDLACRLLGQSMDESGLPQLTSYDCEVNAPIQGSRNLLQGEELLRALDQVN
In short: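 Cis-element reporter constructs were transiently transfected into HepG2 cells, which were treated for 24 h; reporter RNA was reverse-transcribed, amplified, labelled and resolved by capillary electrophoresis.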

[6] = molecular target: Hepatocyte nuclear factor 6 (Homo sapiens) (UniProt Q9UBC0); test: ATG_HNF6_CIS: Attagene CIS-FACTORIAL HepG2 Assay for human Hepatocyte Nuclear Factor 6 (HNF6) (AID 2282952); details: HepG2 Attagene cis-factorial HNF6 reporter transcription; actives raise or lower the signal
Sequence of Hepatocyte nuclear factor 6 (Homo sapiens) (Q9UBC0 whole entry, looked up, the tested form may be a part): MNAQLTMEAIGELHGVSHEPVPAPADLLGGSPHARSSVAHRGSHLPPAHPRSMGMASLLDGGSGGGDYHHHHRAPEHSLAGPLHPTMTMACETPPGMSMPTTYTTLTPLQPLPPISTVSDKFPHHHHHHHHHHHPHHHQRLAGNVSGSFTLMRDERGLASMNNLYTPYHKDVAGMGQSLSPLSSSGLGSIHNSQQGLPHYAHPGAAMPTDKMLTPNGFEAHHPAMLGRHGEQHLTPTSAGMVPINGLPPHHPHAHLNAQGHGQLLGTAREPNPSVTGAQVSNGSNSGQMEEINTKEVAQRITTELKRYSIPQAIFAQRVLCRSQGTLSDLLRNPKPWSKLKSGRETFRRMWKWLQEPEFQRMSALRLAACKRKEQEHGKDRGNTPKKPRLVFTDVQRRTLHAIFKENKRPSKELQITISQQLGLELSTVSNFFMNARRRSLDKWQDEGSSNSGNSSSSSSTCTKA
In short: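 Using cis-element reporters in HepG2 liver cells, the assay tracks endogenous factor-driven transcription 24 h post-dosing. Signal comes from 6-FAM-labelled, HpaI-digested RT-PCR fragments, with gain or loss scored against DMSO.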

[7] = molecular target: Heat shock factor protein 1 (Homo sapiens) (UniProt Q00613); test: ATG_HSE_CIS: Attagene CIS-FACTORIAL HepG2 Assay for human Heat Shock Transcription Factor 1 (HSE) (AID 2282953); details: HepG2 HSE cis-reporter, Attagene RNA transcription; actives raise or lower the signal
Sequence of Heat shock factor protein 1 (Homo sapiens) (Q00613 whole entry, looked up, the tested form may be a part): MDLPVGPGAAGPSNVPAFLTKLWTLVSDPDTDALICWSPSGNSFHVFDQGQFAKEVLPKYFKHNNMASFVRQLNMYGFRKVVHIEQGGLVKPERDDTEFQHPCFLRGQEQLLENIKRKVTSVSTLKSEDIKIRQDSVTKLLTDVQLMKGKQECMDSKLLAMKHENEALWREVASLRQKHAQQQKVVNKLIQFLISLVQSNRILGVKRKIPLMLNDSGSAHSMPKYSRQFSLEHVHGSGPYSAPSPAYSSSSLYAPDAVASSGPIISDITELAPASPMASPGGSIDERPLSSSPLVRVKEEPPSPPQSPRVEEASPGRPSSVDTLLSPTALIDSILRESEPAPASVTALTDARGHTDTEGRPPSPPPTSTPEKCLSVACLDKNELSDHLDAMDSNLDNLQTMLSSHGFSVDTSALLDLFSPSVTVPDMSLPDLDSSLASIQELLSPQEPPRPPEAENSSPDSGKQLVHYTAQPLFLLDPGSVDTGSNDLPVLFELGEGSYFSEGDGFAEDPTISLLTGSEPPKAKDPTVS
In short: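 Endogenous transcription factor activity captured via cis-promoter reporter units transfected into HepG2; treatment lasted 24 h. Fluorescence intensity of reporter fragments analysed with bidirectional curve fitting, DMSO baseline.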

[8] = ATG_MRE_CIS: Attagene CIS-FACTORIAL HepG2 Assay for human Metal Responsive Element (MRE) (AID 2282954); details: HepG2 MRE cis-reporter transcription, Attagene multiplex; actives raise or lower the signal
In short: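 Multiplexed cis-reporter assay in human HepG2 liver cells, 24 h incubation with test chemical. Reporter transcripts measured by RT-PCR and capillary electrophoresis; values from bidirectional curve fitting versus DMSO.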

[9] = molecular target: Paired box protein Pax-6 (Homo sapiens) (UniProt P26367); test: ATG_Pax6_CIS: Attagene CIS-FACTORIAL HepG2 Assay for human Paired Box 6 (PAX6) (AID 2282956); details: HepG2 CIS-FACTORIAL PAX6 reporter transcription, RNA readout; actives raise or lower the signal
Sequence of Paired box protein Pax-6 (Homo sapiens) (P26367 whole entry, looked up): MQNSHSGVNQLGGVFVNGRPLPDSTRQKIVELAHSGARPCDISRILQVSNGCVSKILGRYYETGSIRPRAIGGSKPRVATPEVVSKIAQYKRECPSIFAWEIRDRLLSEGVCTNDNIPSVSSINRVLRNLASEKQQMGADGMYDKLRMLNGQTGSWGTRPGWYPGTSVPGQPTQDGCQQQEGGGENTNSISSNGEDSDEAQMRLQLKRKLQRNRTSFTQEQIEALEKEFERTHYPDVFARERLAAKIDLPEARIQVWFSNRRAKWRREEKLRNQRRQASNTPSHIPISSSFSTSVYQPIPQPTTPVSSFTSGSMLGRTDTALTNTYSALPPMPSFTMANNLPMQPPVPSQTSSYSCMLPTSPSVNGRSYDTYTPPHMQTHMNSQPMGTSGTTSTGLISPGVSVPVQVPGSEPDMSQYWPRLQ
In short: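 Read-out is reporter transcript level, measured by RT-PCR with fluorescent primer extension and capillary electrophoresis after 24 h dosing of transfected HepG2 cells. Activity in either direction fitted relative to DMSO control.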

[10] = ATG_PXRE_CIS: Attagene CIS-FACTORIAL HepG2 Assay for human Pregnane X Receptor Element (PXRE) (AID 2282957); details: HepG2 Attagene CIS-FACTORIAL PXRE reporter, mRNA; actives raise or lower the signal
In short: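 Using HepG2 transfected with multiple reporter transcription units, endogenous factor-driven transcription was scored as reporter mRNA after 24 h exposure.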

[11] = ATG_RORE_CIS: Attagene CIS-FACTORIAL HepG2 Assay for human RAR-related Orphan Receptor Element (RORE) (AID 2282959); details: HepG2 Attagene cis-factorial RORE reporter, mRNA; actives raise or lower the signal
In short: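 Transfect HepG2 with MRTUs; treat 24 h; extract RNA; RT with oligo(dT); PCR with reporter-specific primers; 6-FAM primer extension; HpaI digest 2 h at 37 C; capillary electrophoresis. Fit vs DMSO, bidirectional.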

[12] = ATG_Sox_CIS: Attagene CIS-FACTORIAL HepG2 Assay for human SRY-box transcription factor (SOX) (AID 2282960); details: HepG2 Attagene cis-factorial SOX reporter, mRNA; actives raise or lower the signal
In short: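 Fluorescence-labelled cDNA fragments from reporter transcripts, sized by CE, give the signal. Cells: HepG2, transiently transfected with cis-regulated reporter units. Exposure 24 h; DMSO negative control; bidirectional curve fitting.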

[13] = molecular target: Transcription factor Sp1 (Homo sapiens) (UniProt P08047); test: ATG_Sp1_CIS: Attagene CIS-FACTORIAL HepG2 Assay for human Specificity Protein 1 (Sp1) (AID 2282961); details: HepG2 Sp1 cis-reporter transcription, actives raise or lower the signal
Sequence of Transcription factor Sp1 (Homo sapiens) (P08047 whole entry, looked up): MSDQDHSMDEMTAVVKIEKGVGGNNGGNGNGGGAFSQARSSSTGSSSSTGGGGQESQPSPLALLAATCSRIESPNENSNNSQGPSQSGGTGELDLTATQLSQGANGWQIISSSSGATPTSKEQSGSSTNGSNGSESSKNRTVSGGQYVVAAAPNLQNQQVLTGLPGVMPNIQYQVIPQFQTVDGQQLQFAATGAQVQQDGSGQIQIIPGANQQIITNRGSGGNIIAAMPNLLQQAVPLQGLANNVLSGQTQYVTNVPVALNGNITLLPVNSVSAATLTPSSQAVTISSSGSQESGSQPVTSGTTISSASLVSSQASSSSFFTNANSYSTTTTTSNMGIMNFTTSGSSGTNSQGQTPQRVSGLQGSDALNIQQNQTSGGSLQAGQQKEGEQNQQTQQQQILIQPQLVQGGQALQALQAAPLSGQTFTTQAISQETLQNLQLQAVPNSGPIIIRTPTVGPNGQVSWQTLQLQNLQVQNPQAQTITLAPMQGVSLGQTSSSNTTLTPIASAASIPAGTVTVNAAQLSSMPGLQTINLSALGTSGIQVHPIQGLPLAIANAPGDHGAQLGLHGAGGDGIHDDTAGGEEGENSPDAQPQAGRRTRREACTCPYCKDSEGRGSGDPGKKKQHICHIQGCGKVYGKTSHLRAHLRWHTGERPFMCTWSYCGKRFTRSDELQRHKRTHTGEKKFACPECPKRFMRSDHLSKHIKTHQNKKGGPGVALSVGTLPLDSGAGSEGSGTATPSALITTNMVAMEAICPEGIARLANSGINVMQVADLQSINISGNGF
In short: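 Chemicals are dosed onto HepG2 cells transfected with multiple cis-promoter reporter constructs, and after 24 h reporter RNA is reverse-transcribed, PCR-amplified and resolved by capillary electrophoresis for fluorescence quantitation; activity is scored up or down against DMSO.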

[14] = ATG_SREBP_CIS: Attagene CIS-FACTORIAL HepG2 Assay for human Sterol Regulatory Element Binding (SREBP) (AID 2282962); details: HepG2 Attagene cis-factorial SREBP reporter, mRNA; actives raise or lower the signal
In short: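 Endogenous SREBP activity read as cis-element-driven reporter transcript in transiently transfected HepG2, 24 h post-dosing; quantified via RT-PCR plus capillary electrophoresis of fluorescent fragments. Gain or loss of signal fitted relative to DMSO baseline.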

[15] = molecular target: Signal transducer and activator of transcription 3 (Homo sapiens) (UniProt P40763); test: ATG_STAT3_CIS: Attagene CIS-FACTORIAL HepG2 Assay for human Signal Transducer and Activator of Transcription 3 (STAT3) (AID 2282963); details: HepG2, Attagene cis-factorial STAT3 reporter transcription; actives raise or lower the signal
Sequence of Signal transducer and activator of transcription 3 (Homo sapiens) (P40763 whole entry, looked up): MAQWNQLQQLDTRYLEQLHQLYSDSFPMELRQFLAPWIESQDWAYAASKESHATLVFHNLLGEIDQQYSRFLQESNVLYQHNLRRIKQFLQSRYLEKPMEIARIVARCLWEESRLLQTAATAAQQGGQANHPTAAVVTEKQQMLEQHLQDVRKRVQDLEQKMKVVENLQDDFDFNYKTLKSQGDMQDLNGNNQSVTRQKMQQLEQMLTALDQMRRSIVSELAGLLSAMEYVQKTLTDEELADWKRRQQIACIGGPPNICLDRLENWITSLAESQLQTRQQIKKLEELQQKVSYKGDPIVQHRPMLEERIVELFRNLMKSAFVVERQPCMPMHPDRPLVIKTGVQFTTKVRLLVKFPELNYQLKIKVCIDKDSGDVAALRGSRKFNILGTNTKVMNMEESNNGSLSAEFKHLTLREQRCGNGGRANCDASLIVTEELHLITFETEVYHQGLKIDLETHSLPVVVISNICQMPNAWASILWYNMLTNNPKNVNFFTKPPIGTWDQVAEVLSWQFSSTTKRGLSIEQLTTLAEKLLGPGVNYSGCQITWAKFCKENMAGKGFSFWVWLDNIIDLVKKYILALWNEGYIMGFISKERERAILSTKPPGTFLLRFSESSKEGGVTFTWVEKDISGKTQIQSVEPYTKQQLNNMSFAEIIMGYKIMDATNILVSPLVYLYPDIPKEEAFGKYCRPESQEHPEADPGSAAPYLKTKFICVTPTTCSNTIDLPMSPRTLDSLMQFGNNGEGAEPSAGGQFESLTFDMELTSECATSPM
In short: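 Cis-factorial format: endogenous transcription factors in HepG2 drive transfected reporter units. After 24 h treatment, reporter RNA was reverse-transcribed, amplified, FAM-labelled and HpaI-digested before CE analysis; activity scored in both directions against DMSO.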

[16] = ATG_PBREM_CIS: Attagene CIS-FACTORIAL HepG2 Assay for human Phenobarbital-responsive Enhancer Module (PBREM) (AID 2282955); details: HepG2 PBREM cis-reporter, Attagene multiplexed transcription; actives raise or lower the signal
In short: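 Multiplexed cis-reporter readout in human hepatoma HepG2 cells; PBREM-regulated transcript quantified after 24 h exposure by fluorescent RT-PCR fragment analysis. Signal changes up or down fitted relative to DMSO.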

[17] = ATG_PPRE_CIS: Attagene CIS-FACTORIAL HepG2 Assay for human Peroxisome Proliferator-activated Response Element (PPRE) (AID 2282958); details: HepG2 PPRE cis-element reporter, Attagene transcription factor profiling; actives raise or lower the signal
In short: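 DMSO served as negative control and baseline for bidirectional curve fitting. Signal came from PPRE-regulated reporter mRNA in HepG2 cells, measured 24 h post-dosing by RT-PCR, 6-FAM primer extension and capillary electrophoresis.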

[18] = ATG_TA_CIS: Attagene CIS-FACTORIAL HepG2 Assay for human TA Basal Promoter (AID 2282964); details: HepG2 Attagene CIS-factorial TA basal promoter reporter; actives raise or lower the signal
In short: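 Fluorescence from labelled RT-PCR reporter fragments, separated by capillary electrophoresis, gives the signal. Cells: HepG2 transiently carrying multiple reporter units, 24 h chemical dosing. Gain or loss relative to DMSO.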

Measured: AC50

c1ccc(Sc2ccccc2)cc1
active: [10] 62.7 µM
not listed: [16] | [17] | [18]
inactive: all other assays above

NCCN1CCNCC1
not listed: [12] | [13] | [18]
inactive: all other assays above

CCc1cccc(O)c1
active: [10] 28.1 µM
not listed: [8] | [11]
inactive: all other assays above

OC[C@@H](O)[C@H](O)[C@@H](O)[C@@H](O)CO
active: [10] 37.2 µM
not listed: [16] | [17]
inactive: all other assays above

C=CC(=O)OCCCCCC
active: [10] 59.6 µM
not listed: [11] | [16] | [17]
inactive: all other assays above

CCO[Si](CC)(OCC)OCC
active: [10] 2.33 µM
not listed: [12] | [15] | [17]
inactive: all other assays above

N#CCCCC(C#N)CCC#N (centres undefined)
not listed: [12] | [13] | [16]
inactive: all other assays above

CC(=O)C1=C(C)[C@@H]2C[C@@]3(C1)[C@H](C)CC[C@H]3C2(C)C
inactive: [9] | [17] | [11] | [12]
active: [1] 166 µM | [2] 73.2 µM | [3] 148 µM | [4] 75.3 µM | [5] 131 µM | [6] 186 µM | [7] 24.5 µM | [16] 161 µM | [10] 1.91 µM | [13] 50.5 µM | [14] 71.8 µM | [15] 150 µM

CC(C)N1C(=O)c2ccccc2C1=O
active: [10] 37.2 µM
not listed: [11] | [12]
inactive: all other assays above
